Data: PubChem BioAssay (Tox21)
Inconclusive results are not listed. A call without a number means that no potency is given here. A number with no mark means an inactive call. Calls of active or inactive are those of the source. Calls follow the shape of the dose curve; as a rule, active = well fitted cell-killing curve with a large enough effect in the repeat runs; inconclusive = weak or mixed curves, or effect the other way; inactive = flat fitted curve, though single readings scatter.

Test: qHTS assay to identify small molecule agonists of the androgen receptor (AR) signaling pathway in the presence of an antagonist - cell viability counter screen (AID 1259379); also: nearly all actives have a fitted effect of over 25% in size
Conditions: MDA-kb2 viability, CellTiter-Fluor, 16 h; series mostly up to 92.4 µM
From the text: National Center for Advancing Translational Sciences [NCATS]
NIH Chemical Genomics Center [NCGC]
U.S. Environmental Protection Agency [EPA]
National Institutes of Environmental Health Sciences [NIEHS]
National Toxicology Program [NTP]
U.S. Food and Drug Administration [FDA]
Androgen receptor (AR) is an important member of nuclear receptor family. Its signaling plays a critical role in AR-dependent prostate cancer and other androgen related diseases. Considerable attention has been given in the past decades to develop methods to study and screen for the environmental chemicals that have the potential to interfere with metabolic homeostasis, reproduction, developmental and behavioral functions. Therefore AR binding assay for screening against androgen agonists and antagonists can be used to identify potential endocrine disruptors.
MDA-kb2 cells (from ATCC, deposited by Wilson et al.) are human breast carcinoma cells that were stably transfected with a luciferase reporter gene under control of the MMTV promoter that contains response elements for both androgen receptor (AR) and glucocorticoid receptor (GR). This particular screening for measuring luciferase reporter gene activity using MDA-kb2 cells against Tox21 10K library compounds is a confirmation study on agonist mode screening in the presence of AR-antagonist compound (Nilutamide) at 3.0uM final concentration. The cytotoxicity of the compounds was tested in parallel by measuring the cell viability using CellTiter-Fluor assay system (Promega, Madison, WI) in the same wells.
Tox21 Assay Protocol Summary:
MDA-kb2 cells (cells cultured without CO2) were dispensed at 3,000 cells/well in 4uL of culture medium into white wall/solid-bottom 1536-well plates (Corning Life Sciences, Corning, NY) using a Multidrop Combi (Thermo Fisher Scientific Inc., Waltham, MA) dispenser. The assay plates were incubated at 37C and 0% CO2 for 5hr. One uL of 3.0uM (final concentration) Nilutamide or assay buffer was added using two separate tips of Flying Reagent Dispenser (FRD, Aurora Discovery, San Diego, CA). Then 23nL of compounds dissolved in DMSO at 15 concentrations and positive controls were transferred to the assay plates using a Pintool station (Wako, San Diego, CA). The assay plates were incubated at 37C and 0% CO2 for 16 hr. After 15hr incubation at 37C, 1uL/well CellTiter-Fluor reagent (Promega Corporation) was added to each well of the assay plates using FRD. After 1hr incubation at 37C and 0% CO2, the fluorescence signal was measured using a ViewLux plate reader (PerkinElmer, Shelton, CT).
Potency is read from the fitted curve at half-maximal effect.

Row | SMILES | Potency | activity change, negative = cytotoxicity
1 | Cc1ccc2nc(-c3ccc(N)cc3)sc2c1S(=O)(=O)O | inactive | –
2 | Nc1ccc(Oc2cccc(Oc3ccc(N)cc3)c2)cc1 | inactive | –
3 | O=C(Cl)c1ccc(Cl)cc1Cl | inactive | –
4 | C=C[Si](C)(C)Cl | – | -1.9% [at 8.39 µM]
5 | O=C1c2ccccc2C(=O)c2c(Cl)cccc21 | inactive | –
6 | C=CC(=O)OCC(Br)CBr (stereo not given) | inactive | –
7 | CCc1cccc(C)c1N(C(=O)CS(=O)(=O)O)C(C)COC (stereo not given) | inactive | –
8 | Clc1ccc2c(Cl)ccnc2c1 | inactive | –
9 | CCCOC(=O)c1ccc(O)cc1 | inactive | –
10 | CC(O)(c1ccc(Cl)cc1)c1ccc(Cl)cc1 | inactive | –
11 | Cc1ccc(N=Nc2c(O)ccc3ccccc23)c(C)c1 | 13.3 µM (active) | –
12 | Cc1cccc(C)c1C | inactive | –
13 | CO[Si](OC)(c1ccccc1)c1ccccc1 | inactive | –
14 | CCN(CC)c1ccc(C=O)cc1 | inactive | –
15 | CC(C)c1ccc2sc3ccccc3c(=O)c2c1 | inactive | –
16 | CC(C)(C)C1=CC(=O)C(C(C)(C)C)=CC1=O | inactive | –
17 | CSc1ccc(O)cc1C | inactive | –
18 | C=CC(=O)O[C@H]1C[C@@H]2CC[C@@]1(C)C2(C)C | inactive | –
19 | Nc1ccc(N)c([N+](=O)[O-])c1 | 54.5 µM (active) | –
20 | S=C1NC=NC2N=CNC12 (stereo not given) | inactive | –

Row | SMILES | Potency | activity change, negative = cytotoxicity
21 | Cn1c(=O)[nH]c2ncn(C)c2c1=O | inactive | –
22 | CC(C)(C)c1cc(CCC(=O)OCCSCCOC(=O)CCc2cc(C(C)(C)C)c(O)c(C(C)(C)C)c2)cc(C(C)(C)C)c1O | inactive | –
23 | COC(=O)c1ccc([N+](=O)[O-])cc1 | inactive | –
24 | COc1cc(OC)nc(NC(=O)NS(=O)(=O)Nc2ccccc2C(=O)N(C)C)n1 | inactive | –
25 | CCC1(C)C(=O)N(Cl)C(=O)N1Cl (stereo not given) | inactive | –
26 | Nc1cc([N+](=O)[O-])ccc1Cl | inactive | –
27 | O=C1OC(=O)c2cc(-c3ccc4c(c3)C(=O)OC4=O)ccc21 | inactive | –
28 | Cc1ccc(C=O)cc1 | inactive | –
29 | CN1CCN(C)CC1 | inactive | –
30 | N#CCCOCCC#N | inactive | –
31 | Cc1ccc(C2OC[C@@H]3OC(c4ccc(C)cc4)O[C@H]([C@H](O)CO)[C@@H]3O2)cc1 (stereo not given in full) | inactive | –
32 | CCN(CC)c1ccc2c(c1)Oc1cc(N(CC)CC)ccc1C21OC(=O)c2ccccc21 | 7.5 µM (active) | –
33 | C=C(C)C1CCC(C)CC1O (stereo not given) | inactive | –
34 | c1ccc2occc2c1 | inactive | –
35 | C=Cc1ccncc1 | inactive | –
36 | Cc1cc(Br)ccc1NC(=O)CCl | 54.5 µM (active) | –
37 | CC/C(=C(/c1ccc(O)cc1)c1ccc(OCCN(C)C)cc1)c1ccccc1 | 40.3 µM (active) | –
38 | CCCC(=O)c1cc(O)c(O)cc1O | 54.5 µM (active) | –
39 | C=C1CC[C@H]2O[C@]2(C)CC[C@@H]2[C@@H]1CC2(C)C | inactive | –
40 | CCCCCCCCSCc1cc(C)c(O)c(CSCCCCCCCC)c1 | inactive | –
